# Many of the other results were omitted from the sample, so the strongest signals are more common in it than they were.
# B1: DGL (Dioclea grandiflora), P08902 (protein)
# chain: ADTIVAVELDSYPNTDIGDPNYPHIGIDIKSIRSKSTARWNMQTGKVGTVHISYNSVAKRLSAVVSYSGSSSTTVSYDVDLNNVLPEWVRVGLSATTGLYKETNTILSWSFTSKLKTNSIADENSLHFSFHKFSQNPKDLILQGDAFTDSDGNLELTKVSSSGDPQGNSVGRALFYAPVHIWESSAVVASFDATFTFLIKSPDREPADGITFFIANTDTSIPSGSGGRLLGLFPDAN
# What was measured:
# Experiment in all cases: glycan array binding signal (z-score within array); higher = stronger binding
# Settings in all cases: glycan notation: IUPAC condensed, linker removed
# [1] = target: Fuc(a1-2)Gal(b1-3)GlcNAc(b1-3)Gal(b1-4)Glc
# Procedure, shortened: (§1)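 Negative Z-scores can be read as non-binding. The Z-score is calculated within each array and then averaged across arrays of one protein sequence at different concentrations or buffers and across linkers. Arrays, 3228 in all, were curated from the Consortium for Functional Glycomics database and kept only where the protein sequence was available.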
# [2] = target: Fuc(a1-2)Gal(b1-3)[Fuc(a1-4)]GlcNAc(b1-2)Man(a1-3)[Fuc(a1-2)Gal(b1-3)[Fuc(a1-4)]GlcNAc(b1-2)Man(a1-6)]Man(b1-4)GlcNAc(b1-4)GlcNAc
# Procedure, shortened: as §1
# Fuc(a1-2)Gal(b1-4)Glc6S = target: Fuc(a1-2)Gal(b1-4)Glc6S
# Procedure, shortened: as §1
# [3] = target: Fuc(a1-2)Gal(b1-4)[Fuc(a1-3)]GlcNAc
# Procedure, shortened: as §1
# [4] = target: Fuc(a1-2)Gal(b1-4)[Fuc(a1-3)]GlcNAc(b1-2)Man(a1-3)[Fuc(a1-2)Gal(b1-4)[Fuc(a1-3)]GlcNAc(b1-2)Man(a1-6)]Man(b1-4)GlcNAc(b1-4)GlcNAc
# Procedure, shortened: as §1
# [5] = target: Fuc(a1-2)Gal(b1-4)[Fuc(a1-3)]GlcNAc(b1-3)Gal(b1-4)[Fuc(a1-3)]GlcNAc(b1-3)Gal(b1-4)[Fuc(a1-3)]GlcNAc
# Procedure, shortened: as §1
# [6] = target: Fuc(a1-2)[Gal(a1-3)]Gal(b1-4)Glc
# Procedure, shortened: as §1
# [7] = target: Fuc(a1-3)[Gal(b1-4)]GlcNAc(b1-4)Gal(b1-4)[Fuc(a1-3)]GlcNAc(b1-4)Gal(b1-4)[Fuc(a1-3)]GlcNAc
# Procedure, shortened: as §1
# [8] = target: Fuc(a1-3)[Neu5Ac(a2-3)]Gal(b1-4)GlcNAc(b1-3)GalNAc
# Procedure, shortened: as §1
# Fuc(a1-4)GlcNAc = target: Fuc(a1-4)GlcNAc
# Procedure, shortened: as §1
# [9] = target: Gal(a1-3)Gal(b1-4)[Fuc(a1-3)]GlcNAc(b1-2)Man(a1-3)[Gal(a1-3)Gal(b1-4)[Fuc(a1-3)]GlcNAc(b1-2)Man(a1-6)]Man(b1-4)GlcNAc(b1-4)GlcNAc
# Procedure, shortened: as §1
# Gal(a1-3)GalNAc = target: Gal(a1-3)GalNAc
# Procedure, shortened: as §1
# Gal(b1-3)GlcNAc = target: Gal(b1-3)GlcNAc
# Procedure, shortened: as §1
# [10] = target: Gal(b1-4)GlcNAc(b1-2)Man(a1-3)[Man(a1-6)]Man(b1-4)GlcNAc(b1-4)GlcNAc
# Procedure, shortened: as §1
# [11] = target: Gal(b1-4)GlcNAc(b1-2)[Gal(b1-4)GlcNAc(b1-4)]Man(a1-3)[Gal(b1-4)GlcNAc(b1-2)Man(a1-6)]Man(b1-4)GlcNAc(b1-4)GlcNAc
# Procedure, shortened: as §1
# Gal4S6S(b1-4)GlcNAc = target: Gal4S6S(b1-4)GlcNAc
# Procedure, shortened: as §1
# [12] = target: GlcNAc(a1-4)Gal(b1-4)GlcNAc
# Procedure, shortened: as §1
# [13] = target: GlcNAc(b1-2)Man(a1-3)[GlcNAc(b1-2)Man(a1-6)]Man(b1-4)GlcNAc(b1-4)[Fuc(a1-6)]GlcNAc
# Procedure, shortened: as §1
# GlcNAc(b1-3)Gal = target: GlcNAc(b1-3)Gal
# Procedure, shortened: as §1
# [14] = target: GlcNAc(b1-3)[GlcNAc(b1-6)]Gal(b1-4)GlcNAc
# Procedure, shortened: as §1
# [15] = target: Man(a1-2)Man(a1-2)Man(a1-6)[Man(a1-3)]Man
# Procedure, shortened: as §1
# [16] = target: Man(a1-2)Man(a1-3)[Man(a1-2)Man(a1-6)]Man
# Procedure, shortened: as §1
# [17] = target: Man(a1-2)Man(a1-3)[Man(a1-2)Man(a1-6)]Man(a1-6)[Man(a1-2)Man(a1-2)Man(a1-3)]Man
# Procedure, shortened: as §1
# [18] = target: Man(a1-2)Man(a1-3)[Man(a1-6)]Man(a1-6)[Man(a1-2)Man(a1-3)]Man(b1-4)GlcNAc(b1-4)GlcNAc
# Procedure, shortened: as §1
# [19] = target: Man(a1-2)Man(a1-6)[Man(a1-3)]Man(a1-6)[Man(a1-2)Man(a1-2)Man(a1-3)]Man
# Procedure, shortened: as §1
# [20] = target: Man(a1-2)Man(a1-6)[Man(a1-3)]Man(a1-6)[Man(a1-2)Man(a1-2)Man(a1-3)]Man(b1-4)GlcNAc(b1-4)GlcNAc
# Procedure, shortened: as §1
# Man(a1-3)[Man(a1-6)]Man = target: Man(a1-3)[Man(a1-6)]Man
# Procedure, shortened: as §1
# Man(b1-4)GlcNAc = target: Man(b1-4)GlcNAc
# Procedure, shortened: as §1
# [21] = target: Neu5Ac(a2-3)Gal(b1-4)GlcNAc(b1-3)Gal(b1-4)GlcNAc(b1-3)Gal(b1-4)GlcNAc
# Procedure, shortened: as §1
# [22] = target: Neu5Ac(a2-6)Gal(b1-4)GlcNAc(b1-3)Gal(b1-4)GlcNAc
# Procedure, shortened: as §1
# [23] = target: Neu5Ac(a2-6)Gal(b1-4)GlcNAc6S
# Procedure, shortened: as §1
# [24] = target: Neu5Ac(a2-8)Neu5Ac(a2-3)[GalNAc(b1-4)]Gal(b1-4)Glc
# Procedure, shortened: as §1
# [25] = target: Neu5Ac(a2-8)Neu5Ac(a2-8)Neu5Ac
# Procedure, shortened: as §1
# [26] = target: Neu5Gc(a2-3)Gal(b1-3)[Fuc(a1-4)]GlcNAc
# Procedure, shortened: as §1
binder,measurement,setting,value
B1,glycan array binding signal (z-score),[1],-0.177
same,glycan array binding signal (z-score),[2],-0.169
same,glycan array binding signal (z-score),Fuc(a1-2)Gal(b1-4)Glc6S,-0.172
same,glycan array binding signal (z-score),[3],-0.176
same,glycan array binding signal (z-score),[4],-0.144
same,glycan array binding signal (z-score),[5],-0.168
same,glycan array binding signal (z-score),[6],-0.177
same,glycan array binding signal (z-score),[7],-0.182
same,glycan array binding signal (z-score),[8],-0.072
same,glycan array binding signal (z-score),Fuc(a1-4)GlcNAc,-0.175
same,glycan array binding signal (z-score),[9],-0.175
same,glycan array binding signal (z-score),Gal(a1-3)GalNAc,-0.173
same,glycan array binding signal (z-score),Gal(b1-3)GlcNAc,-0.172
same,glycan array binding signal (z-score),[10],-0.151
same,glycan array binding signal (z-score),[11],-0.161
same,glycan array binding signal (z-score),Gal4S6S(b1-4)GlcNAc,-0.183
same,glycan array binding signal (z-score),[12],-0.176
same,glycan array binding signal (z-score),[13],0.316
same,glycan array binding signal (z-score),GlcNAc(b1-3)Gal,-0.178
same,glycan array binding signal (z-score),[14],-0.183
same,glycan array binding signal (z-score),[15],5.91
same,glycan array binding signal (z-score),[16],9.67
same,glycan array binding signal (z-score),[17],3.48
same,glycan array binding signal (z-score),[18],6.68
same,glycan array binding signal (z-score),[19],7.91
same,glycan array binding signal (z-score),[20],6.41
same,glycan array binding signal (z-score),Man(a1-3)[Man(a1-6)]Man,3.63
same,glycan array binding signal (z-score),Man(b1-4)GlcNAc,-0.186
same,glycan array binding signal (z-score),[21],-0.183
same,glycan array binding signal (z-score),[22],-0.178
same,glycan array binding signal (z-score),[23],-0.179
same,glycan array binding signal (z-score),[24],-0.178
same,glycan array binding signal (z-score),[25],-0.175
same,glycan array binding signal (z-score),[26],-0.179

# — the supplement of paper PMC8728848
